This is an account of results in PubChem BioAssay (NCI).

A short description of assay [1]: NCI Yeast Anticancer Drug Screen. Data for the rad50 strain (AID 155).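 Also: 0% = growth of vehicle-only cultures of the same strain.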 The settings on record: S. cerevisiae rad50 strain growth inhibition, stronger effect = higher value. In short, it runs like this: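 Compounds were tested on a yeast strain with an engineered DNA damage repair alteration; the reported value is growth inhibition normalised to vehicle treatment.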
The nature of assay [2]: NCI Yeast Anticancer Drug Screen. Data for the mec2-1 strain (AID 157). The settings on record: S. cerevisiae mec2-1 strain, stronger effect = higher value. In short, it runs like this: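 Vehicle-treated cultures served as reference for growth inhibition of compound-exposed mec2-1 yeast.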
Assay [3] can be described thus: NCI Yeast Anticancer Drug Screen. Data for the sgs1 mgt1 strain (AID 161).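 Also: 0% = growth of cultures given vehicle only.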 The settings on record: S. cerevisiae sgs1 mgt1 strain, stronger effect = higher value. A digest of the protocol:
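Read-out: growth inhibition vs vehicle controls. Cells: mutant yeast strain deficient in DNA damage repair.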

Assay [4] in a line: NCI Yeast Anticancer Drug Screen. Data for the cln2 rad14 strain (AID 165).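 Also: 0% = growth equal to vehicle treated cultures.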 To be noted: S. cerevisiae cln2 rad14 strain, stronger effect = higher value. A digest of the protocol:
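Each compound was tested on cln2 rad14 yeast. Inhibition of growth was calculated against vehicle-exposed controls.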

The nature of assay [5]: NCI Yeast Anticancer Drug Screen. Data for the bub3 strain (AID 167). The settings on record: S. cerevisiae bub3 mutant strain, stronger effect = higher value. In short, it runs like this: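 Growth of a checkpoint-deficient yeast mutant is measured after compound exposure. Values represent inhibition relative to vehicle.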
The nature of assay [6]: NCI Yeast Anticancer Drug Screen. Data for the mlh1 rad18 strain (AID 175). To be noted: S. cerevisiae mlh1 rad18 strain growth inhibition, stronger effect = higher value. In short, it runs like this: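 Vehicle-treated cultures served as the reference for growth inhibition in a yeast strain carrying DNA damage repair alterations exposed to each compound.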
[7] abbreviates: at 5.0 µM (retest, dose inferred, filed as 0.5).
[8] abbreviates: at 50.0 µM (retest, dose inferred, filed as 5.0).

This is part of a sample that, as a whole, favours compounds with a hit. Of some 79,000 tested, about 15% had one in any assay. Values without a mark were called inactive. Calls of active or inactive are those of the source. Rule as the data show it: active = growth inhibition above about 70%; inactive = the rest.

For the compound `O=C(/C=C\c1ccccc1)/C=C/c1ccccc1`, the growth inhibition in assay [1] (setting [7]) is 4%; in assay [1] (setting [8]), 39%; in assay [1] (at 50.0 µM), 40.5%; in assay [2] (setting [7]), -2%; in assay [2] (setting [8]) it was 8%; in assay [2] (at 50.0 µM) it was 12.6%. Moreover, the growth inhibition in assay [3] (setting [7]) was 0%; in assay [3] (setting [8]), 24%; in assay [3] (at 50.0 µM) it was 28.2%; in assay [4] (setting [7]), -1%; in assay [4] (setting [8]) it was 4%; in assay [4] (at 50.0 µM), -14.3%. The growth inhibition in assay [5] (setting [7]) is 7%; in assay [5] (setting [8]), 53%; in assay [5] (at 50.0 µM) it was 27.9%; in assay [6] (setting [7]), -1%; in assay [6] (setting [8]), 17%; in assay [6] (at 50.0 µM), 70.8% (active).
On to `CC1(C)CC(=O)C2=C(C1)OC1=C(CC(C)(C)CC1=O)C2c1ccccc1[N+](=O)[O-]` (stereo not drawn), for which the growth inhibition in assay [1] (setting [7]) was 22%; in assay [1] (setting [8]), 22%; in assay [1] (at 50.0 µM), -21.8%; in assay [2] (setting [7]), 16%; in assay [2] (setting [8]) it was 12%; in assay [2] (at 50.0 µM), -13.3%. In addition, the growth inhibition is 25% in assay [3] (setting [7]); 19% in assay [3] (setting [8]); -13.5% in assay [3] (at 50.0 µM); 23% in assay [4] (setting [7]); 41% in assay [4] (setting [8]); -7.3% in assay [4] (at 50.0 µM). Moreover, the growth inhibition is 9% in assay [5] (setting [7]), 5% in assay [5] (setting [8]) and -17.6% in assay [5] (at 50.0 µM).
Turning to `COc1ccc(-c2cc(=O)c3c(C)ccnc3[nH]2)cc1`, the growth inhibition in assay [1] (setting [7]) was 58%; in assay [1] (setting [8]), 58%; in assay [1] (at 50.0 µM), 87.2% (active); in assay [2] (setting [7]) it was 43%; in assay [2] (setting [8]), 43%; in assay [2] (at 50.0 µM), 83.2% (active). The growth inhibition in assay [3] (setting [7]) is 54%; in assay [3] (setting [8]), 54%; in assay [3] (at 50.0 µM) it was 82.5% (active); in assay [4] (setting [7]) it was 20%; in assay [4] (setting [8]), 20%; in assay [4] (at 50.0 µM) it was 65.8%. In addition, the growth inhibition in assay [5] (setting [7]) was 25%; in assay [5] (setting [8]), 25%; in assay [5] (at 50.0 µM), 81.8% (active); in assay [6] (setting [7]), 39%; in assay [6] (setting [8]), 39%; in assay [6] (at 50.0 µM) it was 81.5% (active).
With `O=C1C=CC(=O)C(c2ccccc2)=C1`, the growth inhibition in assay [1] (setting [7]) is 12%; in assay [1] (setting [8]) it was 99% (active); in assay [1] (at 50.0 µM) it was 99.5% (active); in assay [2] (setting [7]), 24%; in assay [2] (setting [8]), 99% (active); in assay [2] (at 50.0 µM), 99.5% (active). Also, the growth inhibition is 18% in assay [3] (setting [7]); 99% (active) in assay [3] (setting [8]); 99.5% (active) in assay [3] (at 50.0 µM); 16% in assay [4] (setting [7]); 99% (active) in assay [4] (setting [8]); 98.8% (active) in assay [4] (at 50.0 µM). Besides, the growth inhibition in assay [5] (setting [7]) was 3%; in assay [5] (setting [8]) it was 99% (active); in assay [5] (at 50.0 µM), 99.5% (active); in assay [6] (setting [7]) it was 18%; in assay [6] (setting [8]), 99% (active); in assay [6] (at 50.0 µM), 99.2% (active).
In the case of `CC(=O)N=C1N(/C=C2\C(=O)Oc3ccccc3C2=O)C(=O)/C(=C/c2ccc(Cl)cc2Cl)N1C`, the growth inhibition in assay [1] (setting [7]) is 1%; in assay [1] (setting [8]), 92% (active); in assay [1] (at 50.0 µM) it was 91.8% (active); in assay [2] (setting [7]) it was 11%; in assay [2] (setting [8]), 96% (active); in assay [2] (at 50.0 µM), 95% (active). The growth inhibition was 7% in assay [3] (setting [7]); 90% (active) in assay [3] (setting [8]); 94.2% (active) in assay [3] (at 50.0 µM); -3% in assay [4] (setting [7]); 91% (active) in assay [4] (setting [8]); 89.8% (active) in assay [4] (at 50.0 µM). In addition, the values for the growth inhibition in assay [5] (setting [7]), in assay [5] (setting [8]) and in assay [5] (at 50.0 µM) were 23%, 87% (active) and 93.4% (active), respectively.
As to `CN(C)c1ccc(C=Nc2cnc3ccccc3c2)cc1`, the growth inhibition in assay [1] (setting [7]) is -10%; in assay [1] (setting [8]) it was 10%; in assay [1] (at 50.0 µM) it was -54.4%; in assay [2] (setting [7]), -5%; in assay [2] (setting [8]), -13%; in assay [2] (at 50.0 µM) it was -14.3%. For the same compound, the growth inhibition in assay [3] (setting [7]) is -4%; in assay [3] (setting [8]), -1%; in assay [3] (at 50.0 µM) it was -3.05%; in assay [4] (setting [7]), -32%; in assay [4] (setting [8]), -14%; in assay [4] (at 50.0 µM), -43.7%. Further, the growth inhibition in assay [5] (setting [7]) was 2%; in assay [5] (setting [8]), 5%; in assay [5] (at 50.0 µM) it was -3.65%; in assay [6] (setting [7]), 0%; in assay [6] (setting [8]), 10%; in assay [6] (at 50.0 µM) it was -6.35%.
`CC(C)OP(=O)(CCCCCCCCC/C=C/c1ccc2c(c1)OCCOCCOCCOCCO2)OC(C)C`: the growth inhibition in assay [1] (setting [7]) was 20%; in assay [1] (setting [8]), 98% (active); in assay [1] (at 50.0 µM), 97.8% (active); in assay [2] (setting [7]), 4%; in assay [2] (setting [8]) it was 99% (active); in assay [2] (at 50.0 µM) it was 92.3% (active). Further, the growth inhibition in assay [3] (setting [7]) was -4%; in assay [3] (setting [8]) it was 98% (active); in assay [3] (at 50.0 µM) it was 98.2% (active); in assay [4] (setting [7]), 7%; in assay [4] (setting [8]), 98% (active); in assay [4] (at 50.0 µM), 97.3% (active). Also, the growth inhibition is -11% in assay [5] (setting [7]), 99% (active) in assay [5] (setting [8]) and 98.3% (active) in assay [5] (at 50.0 µM).
In the case of `N#C/C(=C1C=C/C(=N/O)C=C/1Cl)c1ccccc1`, the growth inhibition in assay [1] (setting [7]) is -3%; in assay [1] (setting [8]), -7%; in assay [1] (at 50.0 µM), 21.7%; in assay [2] (setting [7]), -7%; in assay [2] (setting [8]), 4%; in assay [2] (at 50.0 µM), 24.3%. The growth inhibition was 4% in assay [3] (setting [7]); 36% in assay [3] (setting [8]); 51.9% in assay [3] (at 50.0 µM); -15% in assay [4] (setting [7]); 6% in assay [4] (setting [8]); 69.5% in assay [4] (at 50.0 µM). Also, the growth inhibition was 5% in assay [5] (setting [7]); 18% in assay [5] (setting [8]); 28.1% in assay [5] (at 50.0 µM); -11% in assay [6] (setting [7]); 10% in assay [6] (setting [8]); 26.4% in assay [6] (at 50.0 µM).
On to `O=S1(=O)c2ccccc2C(Br)C1Br` (stereo not drawn), for which the growth inhibition in assay [1] (setting [7]) was 31%; in assay [1] (setting [8]), 98% (active); in assay [1] (at 50.0 µM), 99.2% (active); in assay [2] (setting [7]) it was 30%; in assay [2] (setting [8]) it was 99% (active); in assay [2] (at 50.0 µM) it was 99.5% (active). In addition, the growth inhibition in assay [3] (setting [7]) is 27%; in assay [3] (setting [8]), 99% (active); in assay [3] (at 50.0 µM), 58.4%; in assay [4] (setting [7]) it was 22%; in assay [4] (setting [8]), 99% (active); in assay [4] (at 50.0 µM), 99% (active). The figures for the growth inhibition in assay [5] (setting [7]), in assay [5] (setting [8]) and in assay [5] (at 50.0 µM) were 25%, 98% (active) and 99.6% (active), respectively.
For the compound `CCCCCCCCCCCCCCCCNCCCCCCCC(=O)O`, the growth inhibition in assay [1] (setting [7]) is -1%; in assay [1] (setting [8]), 64%; in assay [1] (at 50.0 µM) it was 75% (active); in assay [2] (setting [7]), 4%; in assay [2] (setting [8]), 49%; in assay [2] (at 50.0 µM) it was 35.2%. The growth inhibition in assay [3] (setting [7]) is 14%; in assay [3] (setting [8]) it was 92% (active); in assay [3] (at 50.0 µM) it was 75.9% (active); in assay [4] (setting [7]), 7%; in assay [4] (setting [8]), 26%; in assay [4] (at 50.0 µM), 72% (active). The growth inhibition in assay [5] (setting [7]) was 6%; in assay [5] (setting [8]) it was 73% (active); in assay [5] (at 50.0 µM), 39.2%; in assay [6] (setting [7]), 2%; in assay [6] (setting [8]), 66%; in assay [6] (at 50.0 µM) it was 74.5% (active).
